Experimental data reported in PubChem BioAssay AID2391 (Southern Research Specialized Biocontainment Screening …, 2010).
Hit rate of the full screen: of about 310,000 compounds, about 410 (0.13%) were called active. Not shown: some 2% with an inconclusive outcome. The rule behind the calls is not given here. These entries were drawn from the full list. Potency and affinity values are given separately.

Experiment: RSV antiviral activity via CPE protection, HEp-2 cells, primary 10 µM value included (AID 2391)
Conditions: RSV-induced CPE inhibition, at 10 µM, active compounds read high

CPE inhibition, inactive:
O=C(N/N=C/c1cccnc1)c1cc(C2CC2)nc2ccccc12 1.57%, Cc1cc(C)c2nc(SCC#N)cc(C)c2c1 11.1%, C/C(N)=C(/C#N)C(=O)CSc1cc(C)c2ccccc2n1 12.3%, CC(C)S(=O)(=O)CC(=O)c1ccc(Cl)cc1 1.72%, O=C(Cn1c2ccccc2c2nc3n(c(=O)c21)CCS3)Nc1ccccc1 0.68%, Cc1ccc(C(=O)Nc2ccc3c(c2)C(=O)NC3=O)cc1 3.34%, COc1cc(-c2nnc(SCc3ccccc3Cl)o2)cc(OC)c1OC 10.5%, COc1cc(OC)cc(-c2nnc(SCc3c(F)cccc3Cl)o2)c1 9.5%, CCc1nn(CC(=O)NCCCN(Cc2ccccc2)C(C)C)c(=O)c2cc3sccc3n12 3.25%, CC(OC(=O)CSc1ccc(F)cc1)C(=O)NC1(C#N)CCCCC1 (configuration not stated) 1.61%, CC(C)(C)SCCNS(=O)(=O)c1ccccc1 2.31%, COc1ccc(C(=O)N/C(=C/c2cccs2)C(=O)NN)cc1OC 0.82%, O=C(N/C(=C/c1cccs1)c1nc2ccccc2[nH]1)c1ccccc1 -0.44%, COc1ccc(/C=C(/NC(=O)c2ccccc2)c2nc3ccccc3[nH]2)cc1OC 1.75%, Cc1ccc(C(=O)N/C(=C\c2cccs2)c2nc3ccccc3[nH]2)cc1 1.69%, Cc1cc(C)c(C(=O)Nc2ccc(S(=O)(=O)Nc3onc(C)c3C)cc2)c(C)c1 0.27%, Cc1ccc2c(=O)cc(C(=O)Nc3ccc(S(=O)(=O)Nc4onc(C)c4C)cc3)oc2c1 1.69%, Cc1ccc2oc(C(=O)Nc3ccc(S(=O)(=O)Nc4onc(C)c4C)cc3)cc(=O)c2c1 1.61%, Cc1ccc2oc(C(=O)Nc3ccc(S(=O)(=O)Nc4ncccn4)cc3)c(C)c2c1 1.95%, O=C(N/N=C/c1cc2c(cc1Cl)OCO2)c1cccc(Br)c1 0.51%, COc1ccc(C(c2nnnn2Cc2ccccc2)N2CCN(c3nc4ccccc4s3)CC2)cc1OC (configuration not stated) 8.79%, CNC(=O)NC(=O)COC(=O)/C=C/c1cccc(Br)c1 4.26%, COC(=O)c1cccc(CSc2nc(-c3ccccc3)c(C#N)c(=O)[nH]2)c1 -0.22%, c1ccc(OCCOc2ncnc3ccccc23)cc1 2.27%, COCCNC(=O)COc1ncnc2ccc(Br)cc12 0%, N#CCSc1ncnc2ccccc12 0.16%, O=C(COc1ncnc2ccccc12)NCCc1ccccc1 4.07%, c1ccc(CSc2ncnc3ccccc23)cc1 -0.1%, O=C(COc1ncnc2ccc(Br)cc12)NC1CCCC1 -0.78%, CCOC(=O)c1c(C)c(C(=O)Nc2ccc3c(c2)OCCO3)c(C)n1C -0.46%, N#Cc1nc(-c2ccco2)oc1NCc1ccco1 1.01%, O=C(COc1ccccc1)Nc1ccccc1C(=O)NCc1ccco1 -0.74%, CC1CCc2[nH]c3ccc(C(=O)N(C)CC(=O)Nc4ccc(F)cc4)cc3c2C1 (configuration not stated) 5.53%, COc1ccc(NC(=O)CN(C)C(=O)c2ccc3[nH]c4c(c3c2)CC(C)CC4)cc1 (configuration not stated) 6.52%, CCOc1cccc2c1OC1(C)CC2NC(=O)N1c1ccc(OC)cc1 (configuration not stated) 0.71%, C=CCN(c1ccc(F)cc1)S(=O)(=O)c1cc(C(=O)OCC(=O)N(C)C2CCS(=O)(=O)C2)ccc1Cl (configuration not stated) 0.97%, CCC(=O)NC(=S)Nc1ccc(NC(=O)COc2ccc(Cl)cc2Cl)cc1 3.92%, CCC(=O)NC(=S)Nc1ccc(NC(=O)COc2ccccc2)cc1 -0.96%, Nc1nc(SCCN2C(=O)c3ccccc3C2=O)n[nH]1 -0.57%, CCOC(=O)C1(Cc2cccc(OC)c2)CCN(Cc2cccn2-c2ccccn2)CC1 0.49%, CCOC(=O)C1(Cc2ccccc2)CCN(Cc2cccn2-c2nccs2)CC1 3.06%, O=C(O)CN=C(NS(=O)(=O)c1ccc(Cl)cc1)c1ccc(F)cc1 0.86%, O=C(CSc1nc2ccccc2c(=O)n1Cc1ccco1)NCc1ccco1 0.72%, CCOC(=O)CSc1nc2ccccc2c(=O)n1Cc1ccco1 0.79%, Cc1[nH]n(-c2ccccc2)c(=O)c1Sc1ccc(Cl)cc1 2.83%, Cc1ccc(OCCn2cnc3cc([N+](=O)[O-])ccc3c2=O)cc1 5.29%, COc1ccc(N(CC(=O)NC2CCCC2)C(=O)c2ccc(C)s2)c(OC)c1 41%, COc1ccc(N(CC(=O)NC2CCCCC2)C(=O)c2ccc(C)s2)cc1OC 5.93%, CC(=O)c1ccc(OCCCC(=O)NNC(=O)c2ccccn2)cc1 1.08%, Cn1c(=O)c2ccccc2n(CC(=O)N2CCCc3ccccc32)c1=O 12.6%, COc1cc(C2NC(=O)NC(C)=C2C(=O)OCc2ccc(C)cc2)cc(OC)c1OC (configuration not stated) 1.37%, CN(CC(=O)Nc1ccc(Cl)c(Cl)c1)C(=O)CNC(=O)C1CCCCC1 -0.65%, O=C(Cn1cnc2ccccc21)N/N=C/c1ccccc1 1.41%, COC(=O)c1c(-c2ccc(C)cc2)csc1NC(=O)c1c(-c2ccccc2)noc1C 45.8%, CCOC(=O)c1c(-c2ccccc2)csc1NC(=O)c1cc(-c2ccccc2OC)on1 3.07%, COC(=O)c1c(-c2ccccc2)noc1C 3.69%, CCOC(=O)c1c(-c2cccc(C)c2)csc1NC(=O)C1CC=CCC1C(=O)O (configuration not stated) 1.3%, O=C(COc1ccc(S(=O)(=O)N2CCOCC2)cc1)NC1CC1 0.7%, CCO/N=C1\C(=O)N(c2ccccc2)c2ccccc21 10.6%, CN1CCN(c2ccc(Nc3ccnc4cc(Cl)ccc34)cc2)CC1 0.21%, Cc1ccc2[nH]ccc(=O)c2c1 4.4%, CCNc1oc(-c2cccc3ccccc23)nc1C#N 31%, CNc1oc(-c2cccc3ccccc23)nc1C#N 22.2%, O=C(NC1CCCCC1)c1cc(S(=O)(=O)N2CCOCC2)c(Cl)cc1Cl -0.26%, CC1CCN(C(=O)CCc2nnc3ccc(NCCCN4CCCC4=O)nn23)CC1 2.33%, COC(=O)c1ccc(COC(=O)CNC(=O)c2ccc(-c3ccccc3)cc2)cc1 3.63%, COc1ccc2oc(C(=O)NCCC(C)C)c(C)c2c1 3.36%, Cc1nc2ccccc2nc(C)c1=NOCc1cccc(Cl)c1 3.77%, Cc1nc2ccccc2nc(C)c1=NOCc1ccc(C#N)cc1 3.19%, CCNC(=O)CC1C(=O)N(c2ccc(F)cc2)C(=S)N1CCc1ccncc1 (configuration not stated) -1.58%, CCOC(=O)c1sc(NS(=O)(=O)c2ccc(F)cc2)nc1C -0.12%, O=S(=O)(NC1CCN(Cc2ccccc2)CC1)c1ccc2ccccc2c1 -0.58%, CCOc1cc(C(=S)N2CCCC2)ccc1O 0.51%, COC(=O)N/N=C/c1ccc(-c2cc(Cl)ccc2Cl)o1 -0.35%, COC(=O)N/N=C/c1ccc(-c2cc(Cl)cc(Cl)c2)o1 42.2%, Cc1ccc(C(=O)N2CCN3C(=O)c4ccccc4C23c2ccccc2)cc1 (configuration not stated) 3.84%, O=C(c1ccc(F)cc1)N1CCN2C(=O)c3ccccc3C12c1ccc(Cl)cc1 (configuration not stated) 73.1%, Cc1nc2ccccc2nc1OCc1ccc([N+](=O)[O-])cc1 1.85%, Nc1ccc(C(=O)Nc2ccco2)cc1 0.93%, Nc1c(-c2cccs2)cnc2c(-c3ccc(F)cc3)cnn12 10.8%, CCCn1c(SCC(=O)Nc2cc(C)on2)nc2c1c(=O)n(C)c(=O)n2C -0.53%, COc1ccc(S(=O)(=O)N2CCCCC2)cc1NC(=O)C1CC1 -0.43%, O=C(COC(=O)c1cnccn1)c1ccc(C2CCCCC2)cc1 1.84%, Cc1cc(NC(=O)C(C)SCC(=O)OCC(=O)N(C)c2ccccc2)no1 (configuration not stated) 0.41%, Cc1cccc(N(Cc2ccccc2)C(=O)CSC(C)C(=O)Nc2cc(C)on2)c1 (configuration not stated) 15.8%, CNC(=S)SCCOc1ccccc1 1.7%, COc1ccc(-n2nc(C(=O)NCC(=O)N3CCCC(C)C3)c3ccccc3c2=O)cc1 (configuration not stated) 2.49%, COc1ccc2cc3cc(C(=O)NC4CC4)sc3nc2c1 6.36%, CCC(C)NC(=O)c1cc2cc3ccc(OC)cc3nc2o1 (configuration not stated) 4.45%, CCc1ccccc1NC(=O)NNC(=O)CCc1ccc(OC)cc1 1.38%, COc1cccc(CNCc2cc(OC)cc(OC)c2)c1 -0.77%, CN(C)c1nc(N/N=C/c2c[nH]c3ccccc23)nc(N2CCOCC2)n1 5.13%, C(=N\Nc1nc(Nc2ccccc2)nc(N2CCOCC2)n1)/c1c[nH]c2ccccc12 38.2%, Cc1ccc(S(=O)(=O)NC2CCSC2=O)cc1C (configuration not stated) 0%, COc1cccc(C(c2c(NC(=O)c3ccco3)sc(C)c2C)N2CCOCC2)c1 (configuration not stated) 0.09%, Cc1sc(NC(=O)c2ccco2)c(C(c2ccncc2)N2CCOCC2)c1C (configuration not stated) 6.19%, COC(=O)c1ccccc1S(=O)(=O)N1CCC(C(=O)OC(C)C(=O)NC(N)=O)CC1 (configuration not stated) 1.21%
